The values below come from PubChem BioAssay AID1645855 (Buhrlage Lab, Dana-Farber Cancer Institute and Novartis …, 2021).

Out of some 47,000 compounds screened, about 3,100 (6.6%) were called active. The full list was thinned out, with actives kept by preference. Unmarked numbers belong to inactive results. Rule as the data show it: active = inhibition above about 30%; inactive = the rest.

Ubiquitin carboxyl-terminal hydrolase 17-like protein 5 (Homo sapiens), sequence (A8MUK1 whole entry, looked up): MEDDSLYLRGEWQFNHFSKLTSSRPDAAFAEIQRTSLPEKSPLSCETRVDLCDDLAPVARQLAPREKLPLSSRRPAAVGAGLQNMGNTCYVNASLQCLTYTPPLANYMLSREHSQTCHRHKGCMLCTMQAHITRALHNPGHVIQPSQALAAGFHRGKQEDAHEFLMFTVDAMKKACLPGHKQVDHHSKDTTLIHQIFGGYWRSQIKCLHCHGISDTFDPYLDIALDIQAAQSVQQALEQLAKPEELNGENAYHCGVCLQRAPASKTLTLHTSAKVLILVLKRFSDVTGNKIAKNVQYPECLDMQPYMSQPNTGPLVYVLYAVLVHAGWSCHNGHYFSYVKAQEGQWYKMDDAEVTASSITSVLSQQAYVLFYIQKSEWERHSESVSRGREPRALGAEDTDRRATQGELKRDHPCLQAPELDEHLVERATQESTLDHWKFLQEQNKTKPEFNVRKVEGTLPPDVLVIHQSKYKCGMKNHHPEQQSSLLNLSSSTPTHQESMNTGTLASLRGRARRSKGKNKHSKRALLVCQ

This assay concerns the target Ubiquitin carboxyl-terminal hydrolase 17-like protein 5 (Homo sapiens) (UniProt A8MUK1). Kind of assay: blocks human USP17 ubiquitin-rhodamine cleavage (AID 1645855). Conditions: purified USP17, Ub-rhodamine cleavage fluorescence, 3 h; at 50 µM; stronger effect = higher value.
Consider `CN1CCN(c2nc3c(s2)CN(C(=O)c2ccccc2)CC3)CC1`, for which the inhibition is -15.2%.
With `Cc1cc(C)c(Cn2cccc2C2=NC(Cc3ccccc3)CO2)c(C)c1` (stereo not given), the inhibition was 7.3%.
`CN1CCCCC[C@@H]2[C@@H]1C[C@@H](Cc1ccccc1)N2C(=O)c1cc(C2CC2)[nH]n1`: the inhibition is 14.4%.
`CCCNC(=O)c1nn(-c2ccc(F)cc2)c2c1CCCCC2`: the inhibition is 3.82%.
In the case of `Cc1cc(NC2CCCCC2)n2ncc(-c3ccc(Cl)cc3)c2n1`, the inhibition is -4.39%.
For `COc1ccc(OC)c(NC(=O)C(Cc2c[nH]c3ccccc23)N2CCS(=O)(=O)CC2)c1` (stereo not given), the inhibition was 3.96%.
On to `CC1COc2ccccc2N1C(=O)c1ccc(F)cc1` (stereo not given), for which the inhibition is 0.747%.
For `CC/C=C\[C@@H]1O[C@H]1C1=C(C)C(=O)C2(O1)C(=O)NC(OC)(C(=O)c1ccccc1)C2O` (stereo not given in full), the inhibition was -4.56%.
With `CN1CCN(c2ncc3c(=O)n(Cc4ccccn4)ccc3n2)CC1` the figure was 11.4%.
For `CC(C)(C)C(=O)Nc1ccc(SCc2nnc(-c3ccccc3)o2)cc1`, the inhibition is 2.2%.
`N#Cc1ccccc1NC(=O)c1cccc2c1SCCC2=O`: the inhibition is 8.87%.
In the case of `COc1ccc(CN(C)c2ccc(S(=O)(=O)Nc3ccccn3)cn2)cc1` it was 6.32%; in that of `O=C(CCc1csc(NC(=O)c2ccc(=O)[nH]c2)n1)NCCc1c[nH]c2ccccc12`, 36.5% (active); in that of `COc1ccccc1NC(=O)C1=C(C)Nc2ncnn2C1c1ccc(C)o1` (stereo not given), 0.179%.
Consider `CCCCc1nc2sc3c(SCC(=O)NCc4ccccc4)ncnc3c2c2c1CCC2`, for which the inhibition is 44.6% (active).
In the case of `Cc1ccc(-c2nnc(CCC(=O)O)o2)cc1`, the inhibition is -26.7%.
With `Cc1ccccc1-c1nc(-c2cccc(OCC(=O)N3CCOCC3)c2)no1` the figure was 48.9% (active); with `O=C(Nc1cc(-c2ccccc2)nn1C1CCS(=O)(=O)C1)c1ccccc1F` (stereo not given), -23.8%.
As for `O=C(Nc1nnc(-c2cccc([N+](=O)[O-])c2)o1)C1CCN(S(=O)(=O)c2ccc3c(c2)CCC3)CC1`, the inhibition is 73.8% (active).
Turning to `COc1ccc(NC(=O)CSc2ncccc2C(=O)N2CCC(Cc3ccccc3)CC2)cc1OC`, the inhibition is 11%.
In the case of `COC(=O)COc1cccc2c(=O)n(CC(=O)N3CCc4ccccc43)ccc12`, the inhibition was 35.8% (active).
For the compound `Cc1nc(-c2ccc(C(=O)NCc3ccc4c(c3)OCO4)cc2)cs1`, the inhibition is 29.5%.
For the compound `Cc1nc(NCc2ccco2)nc2c1COCC21CCN(C(=O)C(C)(C)C)C1` (stereo not given), the inhibition is -22.1%.
As for `Cc1ccc(CNC(=O)CCCn2c(=O)c3sccc3n(CC(=O)OCc3ccccc3)c2=O)cc1`, the inhibition was 47.4% (active).
Consider `COc1ccc(C(=O)Nc2cc(=O)[nH]c3nc(Cc4ccccc4)nn23)cc1`, for which the inhibition is -0.0855%.
